“And” between values parts separate entries of the source, which are not always exact repeats. Equal values may be shown once. Inconclusive results are not listed. Unmarked numbers belong to inactive results. Unless noted, the call rests on the fitted dose curve.

One assay is described as follows: qHTS assay for small molecule activators of the p53 signaling pathway (AID 651743; active means well fitted activation curve with a large enough effect in the signal ratio, not every such curve was filed as active; the % refers to the signal ratio; further: % of control where 0% means no effect). To be noted: HCT-116 p53RE-bla, beta-lactamase FRET ratio, 16 h; activation: active compounds read high. The procedure, abridged:
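Following 16 hours of compound exposure at 37 C, HCT-116 cells bearing the p53RE-bla reporter were loaded with LiveBLAzer B/G FRET substrate for 2 hours at room temperature and fluorescence intensity was recorded.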
As to `Oc1cccc(Cl)c1Cl`, the activation is 0.548%.

As for `CCC/C=N/O`, the activation is 2.09%.

`Nc1cccc2ccccc12`: the activation is -3.1%.

In the case of `Cc1cnc[nH]1`, the activation is -6.55%.

Consider `CN(C)N=O`, for which the activation is -2.39%.

Regarding `COc1c(C(C)(C)C)cc([N+](=O)[O-])c(C)c1[N+](=O)[O-]`, the activation was -1.58%.

`C=C(Cl)CCl`: the activation is -0.495%.

With `ClCCOCOCCCl`, the activation is -4.18%.

For the compound `CC12CC1(C)C(=O)N(c1cc(Cl)cc(Cl)c1)C2=O` (configuration not stated), the activation was 3.14%.

Turning to `CC(C)(Cl)[N+](=O)[O-]`, the activation is 3.96%.

As to `Cl/C=C/Cl`, the activation is -3.7%.

For `CCCCOCC1CO1` (configuration not stated), the activation was -1.31%.

In the case of `C1CC2OC2CC1C1CO1` (configuration not stated), the activation is -4.75% and -3.06%.

`ClCCOCCCl`: the activation was -1.88%.

Take `Cl/C=C\Cl`: the activation was 1.35%.

`c1ccc2c(c1)CCNC2`: the activation is -2.09%.

Consider `CCBr`, for which the activation is 1.32%.

For the compound `O=[N+]([O-])c1ccc(Cl)c(Cl)c1Cl`, the activation was -2.43%.

On to `N#CCCC#N`, for which the activation is -0.196%.

Consider `Cc1ccccc1[N+](=O)[O-]`, for which the activation was 1.69%.

Regarding `C=CC(=O)OCCN(C)C`, the activation was 0.0499%.

Take `CC(C)(C)C(O)(CCc1ccc(Cl)cc1)Cn1cncn1` (configuration not stated): the activation is -3.53% and -2.93%.

As to `N#CCCCCC#N`, the activation is -0.437%.

For `CN=C=O`, the activation was -2.98%.

For `c1ccc(C2CO2)cc1` (configuration not stated), the activation was -1.82%.

For the compound `CCCCCC[N+](=O)[O-]`, the activation is -5.04%.

Turning to `OCC(Cl)CCl` (configuration not stated), the activation was -0.732%.

For the compound `COc1ccc(C=O)cc1`, the activation is -1.3%.

For `Nc1ccc(Cl)c(Cl)c1`, the activation was 0.678%.

For `CC(=O)CCC(C)=O`, the activation was 0.727%.

As to `C=CC(=O)OCC(CC)CCCC` (configuration not stated), the activation was 0.81% and 5.58%.

With `CC(C#N)CCC#N` (configuration not stated), the activation is -0.507%.

A short description of another assay: qHTS assay for small molecule activators of the nuclear factor-kappa B (NF-kB) signaling pathway (AID 651749; active means well fitted activation curve with a large enough effect in the signal ratio; the % refers to the signal ratio; further: % of control where 0% means no effect). To be noted: NF-kB-bla ME-180 cells, beta-lactamase FRET ratio, 16 h; active compounds read high. In short, it runs like this:
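In this qHTS format, compounds acting as activators increase NF-kB-driven beta-lactamase in ME-180 cells, measured as disrupted FRET after 16 hr exposure at 37C and 5% CO2.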
(In general: Quantitative high-throughput screening tests each substance at several concentrations.)
Take `Cc1cnc[nH]1`: the activation was -0.55%.

On to `CN(C)N=O`, for which the activation was -0.838%.

As to `COc1c(C(C)(C)C)cc([N+](=O)[O-])c(C)c1[N+](=O)[O-]`, the activation is -0.667%.

Turning to `C=C(Cl)CCl`, the activation is 0.174%.

In the case of `ClCCOCOCCCl`, the activation is -0.753%.

Turning to `CC12CC1(C)C(=O)N(c1cc(Cl)cc(Cl)c1)C2=O` (configuration not stated), the activation was -0.629% and -1.26%.

Take `CC(C)(Cl)[N+](=O)[O-]`: the activation was -0.598%.

In the case of `Cl/C=C/Cl`, the activation is -1.04%.

Take `O=C(O)c1cccc(Cl)c1`: the activation is -1.59%.

Turning to `C1CC2OC2CC1C1CO1` (configuration not stated), the activation is -0.692% and -2.3%.

For `Brc1cccc(-c2ccccc2)c1`, the activation is -1.09%.

Turning to `Oc1c(Cl)cccc1Cl`, the activation is -0.406%.

Regarding `ClCCOCCCl`, the activation was -0.467%.

As for `CC(C)C#N`, the activation is -0.872%.

Regarding `Cl/C=C\Cl`, the activation was 0.0953%.

In the case of `c1ccc2c(c1)CCNC2`, the activation is 0.526%.

With `CCBr`, the activation was -0.926%.

With `O=[N+]([O-])c1ccc(Cl)c(Cl)c1Cl`, the activation was 0.972%.

Regarding `N#CCCC#N`, the activation is 0.61%.

Regarding `Cc1ccccc1[N+](=O)[O-]`, the activation is 3.11%.

For `OCCBr`, the activation was 0.0665%.

Consider `C=CC(=O)OCCN(C)C`, for which the activation was -1.13%.

With `CC(C)(C)C(O)(CCc1ccc(Cl)cc1)Cn1cncn1` (configuration not stated), the activation is -0.348% and -1.3%.

Consider `CCCCCC[N+](=O)[O-]`, for which the activation was 1.69%.

`OCC(Cl)CCl` (configuration not stated): the activation was 0.192%.

With `COc1ccc(C=O)cc1`, the activation was -0.721%.

On to `Nc1ccc(Cl)c(Cl)c1`, for which the activation is 0.145%.

In the case of `CC(=O)CCC(C)=O`, the activation was 0.108%.

`C=CC(=O)OCC(CC)CCCC` (configuration not stated): the activation is -0.0286% and 0.831%.

For the compound `CC(C#N)CCC#N` (configuration not stated), the activation is 0.705%.

The nature of a further assay: qHTS assay for small molecule disruptors of the mitochondrial membrane potential - 1 hr assay (AID 651754). Further: on the % scale 0 is the no-effect control and ±100 the full control effect; nearly all actives have a fitted effect of over 35% in size. To be noted: series mostly up to 92.2 µM; ratio change, negative = depolarisation: at the top concentration. The procedure, abridged: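 Loss of mitochondrial potential shifts the cationic dye from red mitochondrial aggregates to green cytoplasmic monomers. Cells (HepG2) are treated with compound for 1 hr before a 30 min dye incubation at 37C.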
Regarding `Oc1cccc(Cl)c1Cl`, the “ratio change, negative = depolarisation” value is -18.6%.

Take `CCC/C=N/O`: the “ratio change, negative = depolarisation” value is 1.09%.

As to `Cc1cnc[nH]1`, the “ratio change, negative = depolarisation” value was 1.94%.

As for `COc1c(C(C)(C)C)cc([N+](=O)[O-])c(C)c1[N+](=O)[O-]`, the “ratio change, negative = depolarisation” value is -17.3%.

With `C=C(Cl)CCl`, the “ratio change, negative = depolarisation” value is 8.19%.

On to `ClCCOCOCCCl`, for which the “ratio change, negative = depolarisation” value is 6.48%.

For the compound `CC(C)(Cl)[N+](=O)[O-]`, the “ratio change, negative = depolarisation” value is 0.509%.

On to `CCCCOCC1CO1` (configuration not stated), for which the “ratio change, negative = depolarisation” value was 1.37%.

For the compound `O=C(O)c1cccc(Cl)c1`, the “ratio change, negative = depolarisation” value is 0.679%.

On to `C1CC2OC2CC1C1CO1` (configuration not stated), for which the “ratio change, negative = depolarisation” value was -0.342%.

With `Brc1cccc(-c2ccccc2)c1`, the “ratio change, negative = depolarisation” value was 3.05%.

On to `Oc1c(Cl)cccc1Cl`, for which the “ratio change, negative = depolarisation” value is -10.1%.

In the case of `CC(C)C#N`, the “ratio change, negative = depolarisation” value was 0.182%.

For the compound `Cl/C=C\Cl`, the “ratio change, negative = depolarisation” value was 0.59%.

On to `CCBr`, for which the “ratio change, negative = depolarisation” value was 2.68%.

Regarding `OCCBr`, the “ratio change, negative = depolarisation” value was -5.2%.

Consider `C=CC(=O)OCCN(C)C`, for which the “ratio change, negative = depolarisation” value is 1.68%.

With `CC(C)(C)C(O)(CCc1ccc(Cl)cc1)Cn1cncn1` (configuration not stated), the “ratio change, negative = depolarisation” value is -2.15%.

On to `N#CCCCCC#N`, for which the “ratio change, negative = depolarisation” value is 0.905%.

`CN=C=O`: the “ratio change, negative = depolarisation” value is 7.31%.

With `c1ccc(C2CO2)cc1` (configuration not stated), the “ratio change, negative = depolarisation” value is 1.32%.

For `CCCCCC[N+](=O)[O-]`, the “ratio change, negative = depolarisation” value was 1.61%.

Take `Nc1ccc(Cl)c(Cl)c1`: the “ratio change, negative = depolarisation” value is -14.7%.

For the compound `CC(=O)CCC(C)=O`, the “ratio change, negative = depolarisation” value was 4.3%.

On to `C=CC(=O)OCC(CC)CCCC` (configuration not stated), for which the “ratio change, negative = depolarisation” value was 2.58%.

For the origin of these results see PubChem BioAssay (NCATS).
